These results are taken from PubChem BioAssay AID588690 (Broad Institute, 2011).

The whole screen tested about 2,400 compounds, of which fewer than 10 were called active. Not shown: some 1% with an inconclusive outcome.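 The calls were made as follows: active = highest replicate activation at or above 34% and every replicate reaching that threshold; inconclusive = meets only one of the two criteria; inactive = meets neither criterion.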 Only a sample is shown.

In this experiment the target is Protein FosB (Mus musculus) (UniProt P13346). The experiment is described as follows: enhancers of delta FosB homodimer–AP-1 oligo binding – biochemical, fluorescence polarization, TAMRA-CDK5 oligo, cherry-picked samples, confirmation (AID 588690).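 Also: higher polarization means more probe DNA bound by delta FosB.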 Particulars: purified delta FosB, at 24.9 µM, hits give high values, normalised: neutral wells 0, positive control 100. (In general: In fluorescence polarisation assays a small probe gives low polarisation when free and higher when bound to something large.)
Protein FosB (Mus musculus), sequence (P13346 whole entry, looked up): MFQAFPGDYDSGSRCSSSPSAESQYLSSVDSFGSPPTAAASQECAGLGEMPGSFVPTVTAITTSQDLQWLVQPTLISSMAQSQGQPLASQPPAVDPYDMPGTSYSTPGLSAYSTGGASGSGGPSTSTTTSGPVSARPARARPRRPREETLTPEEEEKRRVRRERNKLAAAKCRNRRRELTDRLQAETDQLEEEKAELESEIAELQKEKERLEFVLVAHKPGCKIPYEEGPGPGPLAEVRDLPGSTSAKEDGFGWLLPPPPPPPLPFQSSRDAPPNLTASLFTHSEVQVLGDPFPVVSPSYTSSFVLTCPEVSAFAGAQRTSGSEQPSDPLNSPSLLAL
As to `O=C(Nc1ccc(Br)cc1)c1cc(S(=O)(=O)Nc2ccccn2)ccc1Cl`, the activation was 0.723% (inactive).

`COc1cccc(CNC(=O)c2nnn(CC(=O)Nc3cc(Cl)ccc3C)c2N)c1`: the activation is 5.89% (inactive).

Regarding `Cc1ccc2nc(-c3ccccn3)cc(C(=O)Nc3ccc4c(c3)OCO4)c2c1`, the activation is 5.01% (inactive).

Consider `CN(C)CC(O)COc1ccc(C(C)(C)c2ccc(OCC(O)CN(C)C)cc2)cc1` (stereo unspecified), for which the activation was 3.1% (inactive).

For `O=C(Cn1cc(-c2nnnn2-c2ccc(Cl)cc2)c(=O)c2ccccc21)c1ccccc1`, the activation is 0.385% (inactive).

`CCn1c(=O)c2cc(C(=O)Nc3cccc(C(C)=O)c3)sc2c2ccccc21`: the activation is 8.7% (inactive).

Regarding `CC(=O)Nc1ccc(C(=O)CSc2nnc(Cc3ccccc3)o2)cc1`, the activation is 1.84% (inactive).

For the compound `O=C(N/N=C/c1cccc(O)c1)c1cc2c(ccc3ccccc32)o1`, the activation is -5.62% (inactive).

Turning to `CC(=O)c1ccc(NC(=O)C2CC(=O)Nc3nc4ccccc4n32)cc1` (stereo unspecified), the activation was -4.9% (inactive).

Regarding `CCCCn1c(N)c(N(CCC(C)C)C(=O)COC(=O)c2ccc(CC)cc2)c(=O)[nH]c1=O`, the activation is 0.0735% (inactive).

In the case of `Cc1sc2nc(CSCC(=O)Nc3c(Cl)cccc3Cl)[nH]c(=O)c2c1C`, the activation was -0.487% (inactive).

In the case of `COc1cccc(NC(=O)Cn2c3ccc(F)cc3c3nc4n(c(=O)c32)CCS4)c1`, the activation is -5.72% (inactive).

In the case of `COc1ccc(-c2cc3n(n2)CCc2nc4ccccc4n2-3)cc1`, the activation was 6.36% (inactive).

On to `O=C(COC(=O)c1ccc(S(=O)(=O)N2CCc3ccccc3C2)cc1)NC(=O)NCc1ccco1`, for which the activation is -0.464% (inactive).

Turning to `O=c1c2ccccc2oc2nc(C3CCCCC3)n(Cc3ccco3)c(=O)c12`, the activation is -1.5% (inactive).

With `Cc1ccc2nc(NC(=O)C3CCN(S(=O)(=O)c4ccc5c(c4)oc(=O)n5C)CC3)sc2c1`, the activation was -11.8% (inactive).

On to `COC(=O)c1sc2ncccc2c1OCc1ccc(Cl)cc1Cl`, for which the activation was -1.37% (inactive).

In the case of `O=C(N/N=C/c1ccco1)c1ccc(NC(=O)C2CC2)cc1`, the activation is -0.767% (inactive).

For `O=C1c2cccc3cccc(c23)C(=O)N1c1cccc(O)c1`, the activation is 3.04% (inactive).

For the compound `COc1cc2[nH]c(=O)n(Cc3ccc(C(=O)NC4CCN(Cc5ccccc5)CC4)cc3)c(=O)c2cc1OC`, the activation was 0.608% (inactive).

Take `Cc1ccc(-c2cc(C(=O)N/N=C/C=C/c3ccccc3)n[nH]2)o1`: the activation is 2.21% (inactive).

For the compound `COc1ccccc1NC(=O)C1=C(C)Nc2nnnn2C1c1cccc(Br)c1` (stereo unspecified), the activation was 5.03% (inactive).

For `Nc1nonc1-n1nnc(C(=O)N/N=C/c2ccc(Cl)cc2)c1-c1ccc2c(c1)OCO2`, the activation was 1.91% (inactive).

For `COC(=O)c1ccc(C23CC4(C2)[C@H](CN(Cc2cccnc2)[C@@H]4c2ccccc2)C3c2ccc(Cl)nc2)cc1` (stereo partly specified), the activation was -13.4% (inactive).

Consider `COc1ccc(C(=O)Nc2c(N)nc(SCC(=O)Nc3ccc(C(C)=O)cc3)[nH]c2=O)cc1`, for which the activation was 5.95% (inactive).

For `COc1ccc(NC(=O)CCC(=O)Nc2nnc(C3CCCCC3)s2)cc1`, the activation was 3.71% (inactive).

As for `COc1ccc(C(=O)n2nc(-c3ccc(Cl)cc3)nc2N)cc1OC`, the activation is 0.58% (inactive).

With `N#Cc1c(N)nc2c3c(sc(=N)c2c1N)NC(=O)CC3c1ccccc1Cl` (stereo unspecified), the activation was 3.21% (inactive).

In the case of `Cc1ccc(NC(=O)COc2ccc(/C=N\NC(=O)c3cccnc3)cc2)cc1C`, the activation is 5.95% (inactive).

Consider `CCOc1ccccc1NC(=O)Cn1nnc(C(=O)NCc2cccs2)c1N`, for which the activation is 2.5% (inactive).

Take `CCOc1ccc2nc(N(CCN(C)C)C(=O)c3ccc4ccccc4c3)sc2c1`: the activation was -2.94% (inactive).

As to `COc1ccccc1CNC(=O)Cn1c(=O)oc2cc(Cl)ccc21`, the activation is 5.98% (inactive).

Regarding `O=C(Cc1ccc(-n2c(=O)c3sccc3n(Cc3ccc(F)cc3)c2=O)cc1)NCc1ccco1`, the activation is 7.21% (inactive).

Regarding `COc1ccc(/C=C/C(=O)Nc2ccc(C34CC5CC(CC(O)(C5)C3)C4)cc2)cc1OC`, the activation is 5.41% (inactive).

`COc1ccc(Nc2nc(NCc3ccco3)nc(N/N=C/c3ccccc3Cl)n2)cc1`: the activation is 2.55% (inactive).

Consider `Cc1ccc(-c2cc(C(=O)NCc3cn(C)nc3C)c3cc(Br)ccc3n2)cc1`, for which the activation was -0.3% (inactive).

As for `Cc1cccc(C(=O)Nc2ccccc2-c2nnn(CC(=O)Nc3ccc4c(c3)OCCO4)n2)c1`, the activation was -0.9% (inactive).

Regarding `COC(=O)c1scc(C)c1NC(=O)CSc1ccc(Cl)cc1`, the activation is 4.2% (inactive).

Consider `CC[C@@H](C)[C@@H]1CN([C@@H](C)CN2CCC[C@H]2CN2C(N)=NC[C@H]2C(C)C)C(=N)N1CCc1ccc(Cl)c(Cl)c1`, for which the activation was -6.51% (inactive).

With `Cc1ccccc1NC(=O)c1ccc(COc2ccc3c(C)cc(=O)oc3c2)cc1`, the activation was 1.47% (inactive).

As for `Cc1nnc(NC(=O)Nc2ccc(Cl)c(Cl)c2)s1`, the activation is 0.165% (inactive).

Consider `NC(=O)NC(=O)CSc1nc2cc([N+](=O)[O-])ccc2n1-c1cccc(C(F)(F)F)c1`, for which the activation was 3.51% (inactive).

On to `O=C(Cn1cnc2c(nnn2Cc2ccc(F)cc2)c1=O)NCc1ccc2c(c1)OCO2`, for which the activation is 3.1% (inactive).

Consider `O=C(Nc1ccccc1)c1ccc(NC(=O)c2cccs2)cc1`, for which the activation was 6.7% (inactive).

As for `COC(=O)c1nc2n(n1)C(c1ccc([N+](=O)[O-])cc1)C(C(=O)Nc1ccc(Cl)cc1)=C(C)N2` (stereo unspecified), the activation is 2.9% (inactive).

In the case of `COc1ccc(/C=C/C(=O)Nc2c(C)nn(C)c2C)cc1COc1ccc(Br)cc1`, the activation was 5.31% (inactive).

For the compound `CCCOc1ccc(C(=O)C(CCC(CNCC)C(=O)c2ccc(OCCC)cc2)CNCC)cc1` (stereo unspecified), the activation is 4.31% (inactive).

Take `COc1ccc(CC(=O)Nc2ccc(C(=O)NC(C)(C)C)cc2)cc1`: the activation is -6.76% (inactive).

Take `CC(=O)Nc1ccc(S(=O)(=O)NCC(=O)OCc2cc(=O)oc3ccc4ccccc4c23)cc1`: the activation was -1.24% (inactive).

Regarding `O=C(CN1C(=O)c2cccc3cccc1c23)Nc1ccccc1`, the activation was 5.42% (inactive).

As for `O=C(COc1coc(CN2CCN(c3ccccc3F)CC2)cc1=O)N1CCc2ccccc21`, the activation was -0.869% (inactive).

As for `CCOc1ccc(-n2c(SCC(=O)Nc3ccc(OC)cc3)nc3sc4c(c3c2=O)CCN(C)C4)cc1`, the activation is -0.551% (inactive).

Consider `C#CCOCCOCCOCCNc1nc(N2CCN(C(=O)C(Cc3ccc(O)cc3)n3cc(C(N)CC(C)C)nn3)CC2)nc(N2CCN(C(=O)C(Cc3ccc(O)cc3)n3cc(C(N)C(C)CC)nn3)CC2)n1` (stereo unspecified), for which the activation was 2.47% (inactive).

Regarding `CN(C)CCN(C(=O)CN1C(=O)c2ccccc2C1=O)c1nc2cc3c(cc2s1)OCCO3`, the activation is 0.813% (inactive).

Regarding `Cc1ccc(NC(=O)COc2ccc(/C=C3/NC(=O)NC3=O)cc2)cc1`, the activation was 2.85% (inactive).

As for `O=C(Nc1cccnc1Cl)c1cc(-c2ccccc2O)on1`, the activation is -0.741% (inactive).

Turning to `CCOC(=O)C1=C(O)/C(=C/c2ccc(OCC(=O)Nc3ccc(C)cc3)cc2)N=C1C`, the activation was 3.13% (inactive).

For the compound `c1ccc(C[C@H]2CNCCN2CCC23CC4CC(CC(C4)C2)C3)cc1`, the activation is 2.28% (inactive).

For `COc1ccc(CNC(=O)c2nnn(CC(=O)Nc3cc(C)cc(C)c3)c2N)cc1`, the activation is 3.37% (inactive).

`Cc1ccc(S(=O)(=O)N2CCC(Oc3ccc(-n4cnnn4)cc3)CC2)cc1`: the activation is -4.91% (inactive).

Turning to `Cn1cccc1/C=C1\SC(=O)N(CC(=O)Nc2ccc(F)cc2)C1=O`, the activation is 0.105% (inactive).

`COc1ccc(/C=C/C(=O)OCC(=O)N2CCN(S(=O)(=O)c3ccc(C)cc3C)CC2)cc1OC`: the activation was -0.0445% (inactive).

As for `O=C(Cn1nnc(-c2ccc3c(c2)OCO3)n1)NCc1ccco1`, the activation was -2.21% (inactive).

On to `Nc1nc(SCC(=O)Nc2cc(C(F)(F)F)ccc2Cl)[nH]c(=O)c1NC(=O)c1ccco1`, for which the activation was -8.35% (inactive).

As to `O=C(N/N=C/c1cccc(Br)c1)c1ccc(N2CCCC2=O)cc1`, the activation was 3.06% (inactive).

Take `Nc1ccc(C(=O)OCC(=O)NC2CCCc3ccccc32)cc1[N+](=O)[O-]` (stereo unspecified): the activation is 0.712% (inactive).

In the case of `COc1ccc(Br)cc1C(=O)NC(=S)Nc1cc(-c2nc3ccccc3[nH]2)ccc1C`, the activation is -0.0125% (inactive).

For `COc1cccc(OCc2cc(/C=N/NC(=O)c3nc(Cl)c(Cl)c(N)c3Cl)ccc2OC)c1`, the activation is 1.13% (inactive).

Take `Cc1cc(C)c2nc3nc(C)cc(C)c3c(N)c2c1`: the activation was 0.483% (inactive).

Consider `O=C(Nc1ccccc1)Nc1nnc(COc2ccccc2F)s1`, for which the activation was -9.71% (inactive).

Consider `Cc1ccc(OCC(=O)Nc2ccccc2C(=O)NC2CC2)cc1C`, for which the activation is 1.23% (inactive).

With `COc1ccc(-c2cc(=O)c3c(O)cc(O[C@@H]4O[C@H](CO[C@@H]5O[C@@H](C)[C@H](O)[C@@H](O)[C@H]5O)[C@@H](O)[C@H](O)[C@H]4O)cc3o2)cc1O`, the activation was 0.468% (inactive).

For the compound `O=C(Nc1ccc(S(=O)(=O)N2CCc3ccccc3C2)cc1)c1ccccc1`, the activation was 6.54% (inactive).

Take `NC(N)=Nc1nc2ccc(Br)cc2c(=O)[nH]1`: the activation is -0.0365% (inactive).

As for `Cc1cc(NC(=O)Nc2c[nH]c(=O)[nH]c2=O)ccc1Br`, the activation is 7.25% (inactive).

For `CCN1CCN(c2cc3nc(C)n(Cc4ccccc4)c(=O)c3cc2NC(=O)c2ccccc2F)CC1`, the activation is 3.66% (inactive).

In the case of `C=CCn1c(=NC(=O)c2ccc(S(=O)(=O)N3CCCC3)cc2)sc2cc(NC(C)=O)ccc21`, the activation was 2.06% (inactive).

Regarding `CS(=O)(=O)c1ccc(-c2nnn(CC(=O)Nc3ccc4c(c3)OCCO4)n2)cc1`, the activation was 2.96% (inactive).

As to `CC(=O)Nc1ccc(NC(=O)COc2ccccc2C(=O)Nc2cccc(Cl)c2Cl)cc1`, the activation was -3.31% (inactive).

As for `Cn1c(=O)oc2cc(S(=O)(=O)N3CCC(C(=O)Nc4ccc(OC(F)(F)F)cc4)CC3)ccc21`, the activation is 3.32% (inactive).

Consider `Cc1ccc(C(=O)NNC(=O)c2cc3cc4ccccc4nc3s2)cc1`, for which the activation was -0.255% (inactive).
